Compounds with a hit are over-represented: about 5.9% of the library has one in this group of screens.
FBPA coupling cs = coupling enzyme interference in Giardia aldolase counter-screen | coupling enzyme system counterscreen, AmpLite Red fluorescence | activity change, negative = inhibition, % at 58.2 µM, hits read low | actives 0.67% (n = 290,000); in the data active = activity change below about -30%
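Counterscreen of the coupled detection system alone, without aldolase: glyceraldehyde-3-phosphate coupling enzymes plus AmpLite Red readout. Compounds at 57.5 uM final, 10 min RT preincubation, 20 min RT reaction, fluorescence 525/598 nm.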
GALK inh = inhibitors of human galactokinase; P51570; Purified GALK, Kinase-Glo residual ATP luminescence; Potency, µM (series often up to 57.5 µM), for the others: top-dose activity change, negative = inhibition, most hits filed as inhibitors; actives 0.007% (n = 270,000); AID 1868; also: potency is read from the fitted curve at half-maximal effect
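5 nM enzyme, 35 uM ATP, 100 uM galactose, 20 mM HEPES pH8.0, 5 mM MgCl2; 1 h RT; residual ATP by Kinase-Glo Plus luminescence, qHTS format.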
Gal4-VP16 FLuc = Gal4-VP16 reporter inhibition counter-screen. AID 2546. Drosophila S2 Gal4-VP16 UAS-luciferase, luminescence, 20 h. actives 3.5% (n = 310,000). Potency, µM (series often up to 53.6 µM), for inactives: at the highest dose activity, negative = inhibition, usual class: inhibitors;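 also: Gal4-VP16 expression switched on by copper sulfate through the metallothionein promoter; potency is read from the fitted curve at half-maximal effect; nearly all actives have a fitted effect of over 50% in size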
RORg inh = ROR gamma (mouse) transcription inhibition | Drosophila S2 Gal4-RORgamma UAS-luciferase reporter, 20 h | Potency, µM (series often up to 53.6 µM), for inactives: at the top dose activity change, negative = inhibition, hits mostly inhibitors | actives 5.4% (n = 310,000); also: potency is read from the fitted curve at half-maximal effect; nearly all actives have a fitted effect of over 60% in size
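Stably transfected Drosophila Schneider cells are the test system, with ROR gamma fused to Gal4 and luciferase under UAS control; luminescence is read after 20 hr of 700 uM copper sulfate induction at ambient temperature.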
TrxR1 inh = blocks rat thioredoxin reductase 1. O89049. recombinant rTrxR1, NADPH fluorescence consumption, selenite substrate. Potency, µM (titrated, usually from 114 µM), inactives show at the highest dose activity change, negative = inhibition, most hits filed as inhibitors. actives 1% (n = 390,000). AID 588453; also: potency is read from the fitted curve at half-maximal effect; nearly all actives have a fitted effect of over 65% in size
Target sequence (O89049 whole entry, looked up): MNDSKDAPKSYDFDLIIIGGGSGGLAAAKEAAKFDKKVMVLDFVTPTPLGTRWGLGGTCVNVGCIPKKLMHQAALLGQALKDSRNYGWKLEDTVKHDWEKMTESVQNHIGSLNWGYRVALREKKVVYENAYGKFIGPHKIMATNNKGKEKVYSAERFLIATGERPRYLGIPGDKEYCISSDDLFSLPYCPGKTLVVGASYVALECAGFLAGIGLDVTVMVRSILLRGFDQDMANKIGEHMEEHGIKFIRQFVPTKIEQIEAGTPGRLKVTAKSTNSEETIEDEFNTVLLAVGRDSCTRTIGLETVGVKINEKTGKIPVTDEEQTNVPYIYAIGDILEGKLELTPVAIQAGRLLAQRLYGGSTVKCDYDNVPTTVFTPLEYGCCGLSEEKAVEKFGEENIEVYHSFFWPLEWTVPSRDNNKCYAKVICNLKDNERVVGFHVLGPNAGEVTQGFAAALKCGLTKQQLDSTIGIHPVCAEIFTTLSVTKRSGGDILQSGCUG
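Rat TrxR1 (90 nM in the dispensed reagent) was pre-reduced with 400 uM NADPH for 5 min at room temperature, then incubated with compound for 15 min. After 400 uM selenite was added, NADPH fluorescence (Ex 340/Em 450 nm) was followed for 8 min.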
TrxR1 substrate = is turned over as a substrate by rat TrxR1. O89049. purified TrxR1 substrate turnover, NADPH consumption readout. Potency, µM (series often up to 114 µM), for inactives: top-dose activity change, negative = substrate turnover. actives 0.01% (n = 390,000). AID 588456; also: potency is read from the fitted curve at half-maximal effect; nearly all actives have a fitted effect of over 50% in size
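Rat TrxR1, dispensed at 90 nM, was prereduced with 400 uM NADPH (final) for 5 min at ~22 deg C, then incubated with compound 15 min before 400 uM selenite. A first-read NADPH fluorescence drop versus no-compound background flagged substrates.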
Starred values were filed as active, the others as inactive; ? = inconclusive; / = no result shown; [ ] = another dose, or the depositor's remark. Unless noted, calls follow the shape of the dose curve; as a rule, active = well fitted curve in the direction sought with a large enough effect; inconclusive = small, poorly fitted or top-dose-only effect, or another doubt; inactive = no such curve, though single readings can be large; an effect the other way counts as inactive or inconclusive. % is scaled to controls: 0 for no effect and ±100 for the full control effect.

SMILES	FBPA coupling cs	GALK inh	Gal4-VP16 FLuc	RORg inh	TrxR1 inh	TrxR1 substrate
O=C(NC(=S)NCc1ccccc1)c1cccc([N+](=O)[O-])c1	-0.1	-1.3%	5.62µM*	6.31µM*	3.3%	-3.9%
CCCCC(=O)Nc1ccc(C(=O)Nc2ccc(S(=O)(=O)Nc3ccc(C)cc3)cc2)cc1	-0.1	0.4%	11.2µM*	?	10.1%	3.2%
CC(=O)Nc1ccc(S(=O)(=O)N2CCC(c3nnc(-c4ccc(C)cc4)o3)CC2)cc1	-0.4	/	?	14.1µM*	10.2%[57.1 µM]	0.1%[57.1 µM]
CC(=O)c1ccc(NC(=S)NN2C(C)CCCC2C)cc1 (stereo not drawn)	3.4	-7.4%	?	8.91µM*	14.1%[57.1 µM]	3.3%[57.1 µM]
Cc1ccc(NC(=S)NNC(=S)Nc2cccc(C(F)(F)F)c2)cc1	-0.7	/	-6.5%	-1.4%	-21.0%	-14.0%
O=C(Nc1c(Cl)cccc1Cl)c1cc(-c2cccc(O)c2)on1	/	/	/	/	-3.6%	-0.5%
CCC1CN(C(=O)N2CCC(C(=O)NCc3ccc(OC)cc3OC)CC2)c2cc(C)ccc2O1 (stereo not drawn)	/	/	/	/	19.4%	-5.6%
Cc1cc(-c2ccccc2)nc(N/N=C/c2ccccc2)n1	1.4	-0.7%	?	14.1µM*	22.3%	1.3%
CC(NC(=O)c1ccc2c(c1)N(Cc1ccc(Cl)cc1)C(=O)CS2)c1ccccc1 (stereo not drawn)	/	/	/	/	-2.6%	-3.2%
CCCCN(C(=O)c1cc(-c2ccco2)nc2ccccc12)c1c(N)n(CCCC)c(=O)[nH]c1=O	/	/	/	/	?	13.6%[57.1 µM]
O=C(COC(=O)c1cccs1)NC12CC3CC(CC(C3)C1)C2	-2.8	11.0%	7.5%	14.2%	4.2%	-3.0%
CCOC(=O)c1c(C)[nH]c(C(=O)N2CCCC(C(=O)c3cccc(OC)c3)C2)c1C (stereo not drawn)	1.1	2.0%	8.8%	34.8%	2.5%	-3.1%
CCN1CCN(C2=C(NS(=O)(=O)c3ccc(C)cc3)C(=O)c3ccccc3C2=O)CC1	/	0.7%	-17.8%	?	79.4µM*	-1.8%
COC(=O)c1ccc(CCc2cc(O)c(Br)cc2O)cc1	/	/	/	/	22.4µM*	-0.1%
CCn1c(-c2nn(-c3ccc(C)cc3)ccc2=O)n[nH]c1=S	0.4	-0.1%	-18.1%	-21.6%	-14.2%	-8.5%
O=C(O)c1cccc(NC2=C(Cl)C(=O)c3ccccc3C2=O)c1	-19.5	-2.1%	?	11.2µM*	?	-15.8%
C=C1CCN(c2ccc(C(=O)NCc3ccc(C)cc3)cc2[N+](=O)[O-])CC1	-0.1	/	1.1%	19.5%	28.7%	3.6%[57.1 µM]
C/C(=N\NC(=O)C(c1ccccc1)c1ccccc1)c1ccccn1	-0.7	/	1.58µM*	0.631µM*	10.1%	3.7%
CC(C)(C)c1ccc(C(=O)Nc2ncn[nH]2)cc1	1.5	0.3%	?	3.98µM*	7.6%[57.1 µM]	-3.1%[57.1 µM]
Cc1cccnc1NC(=S)NC(=O)c1cccs1	1.0	-3.3%	10µM*	3.98µM*	-22.8%	2.7%
CN(C)c1nc(-c2ccoc2)nc2ccccc12	2.4	/	-3.2%	18.5%	/	/
O=S1(=O)C=C(Sc2nnc(-c3ccccc3)o2)c2ccccc21	-0.6	6.2%	3.16µM*	1.78µM*	0.398µM*	6.7%
COc1ccc(C2=C/C(=C\c3cccc(OC(C)=O)c3)C(=O)O2)cc1	1.4	1.2%	?	7.08µM*	-18.5%	-1.1%
Cc1ccc(S(=O)(=O)NCC2NCCc3ccccc32)cc1 (stereo not drawn)	-0.7	-0.5%	5.6%	17.8µM*	10.6%[57.1 µM]	6.4%
COc1ccccc1CNC(=O)c1cccc(S(=O)(=O)N2CCN(c3ccc(F)cc3)CC2)c1	/	/	/	/	30.0%	5.9%
SMILES	FBPA coupling cs	GALK inh	Gal4-VP16 FLuc	RORg inh	TrxR1 inh	TrxR1 substrate
O=C(Nn1cc(C(=O)Nc2ccc(F)cc2F)c2ccccc2c1=O)c1cnccn1	-2.8	0.0%	?	11.2µM*	15.8%[57.1 µM]	4.4%[57.1 µM]
O=C(NN=Cc1ccccc1O)C(O)(c1ccccc1)c1ccccc1	/	/	/	/	12.0%[11.4 µM]	9.4%[57.1 µM]
Cc1c(NC(=O)C(C)(C)Oc2ccc(Cl)cc2)cccc1-c1nc2ccccc2o1	/	/	/	/	13.5%	2.5%
CCCCc1ccc(NC(=S)N2CCCC2)cc1	/	-11.6%	10µM*	11.2µM*	8.1%	0.9%
COCCn1c(SC(C)C(=O)Nc2ccc(N3CCOCC3)cc2)nnc1-c1ccncc1 (stereo not drawn)	/	/	/	/	11.7%	1.9%
CC(C)=CC(=O)Nc1nnc(-c2ccccc2C)s1	3.0	1.8%	1.0%	31.7%	24.4%[57.1 µM]	10.5%[57.1 µM]
C/C(NC(=O)c1ccccc1)=C1/C(=O)CC2C1C2(C)C (stereo not drawn)	3.4	6.3%	-9.3%	36.1%	7.0%[57.1 µM]	7.7%[57.1 µM]
O=C(CCN1C(=O)/C(=C/c2cccs2)SC1=S)Nc1ccccc1O	-7.8	5.3%	-28.9%	6.3%	2.3%[57.1 µM]	0.2%[57.1 µM]
CCC1NC(=S)N(C2CCCCC2)C1=O (stereo not drawn)	3.1	1.9%	?	11.2µM*	10.5%	-5.9%
COc1ccc(N2CCN(C(=S)Nc3cccc(OC)c3)CC2)cc1	3.8	-6.8%	-18.7%	44.2%[1.91 µM]	7.3%	2.2%
COc1ccccc1/C=N/Nc1cc(C)nc(N2CCOCC2)n1	-1.2	-1.8%	-3.7%	8.5%	-2.9%	3.0%
COc1ccc(NC(=O)N2CCCC2C(=O)NCC2CCCCC2)cc1 (stereo not drawn)	-2.8	12.0%	-5.2%	-2.6%	-6.9%[57.1 µM]	-4.7%[57.1 µM]
CCn1c(COc2ccc(C)cc2)nnc1SCc1nc2ccccc2[nH]1	3.7	0.0%	?	12.6µM*	1.2%	0.6%
CC1=C(CC/C(C)=N/NC(N)=S)C(C)(C)CCC1	-3.5	0.5%	2.82µM*	1.78µM*	4.0%	1.7%
COc1ccc(NC(=O)/C(Cl)=C(/Cl)S(=O)(=O)Cc2ccc(C)cc2)cn1	0.5	0.0%	3.16µM*	4.47µM*	2.24µM*	11.1%[57.1 µM]
Cc1c(O)ccc(/C=N/Nc2ncccc2[N+](=O)[O-])c1O	-3.9	1.1%	?	10µM*	15.2%[57.1 µM]	-2.3%[57.1 µM]
CCn1c(-c2cccc(S(=O)(=O)N3CCCC3)c2)n[nH]c1=S	2.1	-4.4%	-0.9%	?	1.9%	11.9%
Cc1ccccc1N1CCN(C2CCCN(C(=O)CN3CCCC3=O)C2)CC1 (stereo not drawn)	/	-0.6%	-17.2%	14.5%	-2.1%	-2.2%
COc1cc2[nH]c(=S)n(N(C(C)=O)C(C)=O)c(=O)c2cc1OC	1.5	-4.7%	2.1%	14.6%	-13.6%	-0.9%
O=C(COc1cccc2ccccc12)NNC(=O)c1cnccn1	-0.9	1.7%	?	12.6µM*	-5.4%	-1.8%
CS/C(N)=N/N=C/c1ccc2c(c1)OCO2	-0.5	-1.7%	-8.5%	-25.6%	-11.6%[57.1 µM]	0.3%[57.1 µM]
Cc1ccc(CNC(=O)c2cc3ccc4cccnc4c3[nH]2)cc1	/	/	/	/	-6.4%	-1.6%

Bioassay records: PubChem BioAssay, National Center for Advancing Translational Sciences (NCATS)
